Measured values published in PubChem BioAssay.
Active and inactive are the calls of the source.

Tests used:
[1] = target: Albumin (Bos taurus) (UniProt P02769); test: bovine serum albumin binders on microarray, profiling panel, artefact control for SMM control protein annotation, biochemical, small-molecule microarray, Alexa647 label, 635/667 nm fluorescence (AID 1118); settings: BSA-A647 binding, fluorescence 635 nm, higher = more signal;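 further: score merges 667 nm emission intensity and signal-to-noise per printed compound spot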
Albumin (Bos taurus), sequence (P02769 whole entry, looked up): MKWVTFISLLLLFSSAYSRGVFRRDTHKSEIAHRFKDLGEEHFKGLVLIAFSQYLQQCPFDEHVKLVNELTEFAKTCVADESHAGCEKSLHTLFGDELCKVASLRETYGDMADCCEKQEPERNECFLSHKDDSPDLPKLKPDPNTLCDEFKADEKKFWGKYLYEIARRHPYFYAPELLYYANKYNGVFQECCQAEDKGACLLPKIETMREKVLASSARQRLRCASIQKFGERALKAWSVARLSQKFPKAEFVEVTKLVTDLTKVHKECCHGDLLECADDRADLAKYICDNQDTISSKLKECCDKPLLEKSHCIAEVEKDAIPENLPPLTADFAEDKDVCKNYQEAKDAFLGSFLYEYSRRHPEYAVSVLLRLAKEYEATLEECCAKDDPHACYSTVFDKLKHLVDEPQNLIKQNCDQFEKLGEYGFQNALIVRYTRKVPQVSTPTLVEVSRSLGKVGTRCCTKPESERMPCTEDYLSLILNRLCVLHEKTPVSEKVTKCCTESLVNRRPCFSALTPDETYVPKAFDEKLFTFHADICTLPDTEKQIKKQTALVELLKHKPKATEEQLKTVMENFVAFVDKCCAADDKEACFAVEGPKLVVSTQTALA

[2] = small-molecule microarray binders of probe aXIP, primary screen, biochemical, NeuroSMM set, 635/667 nm fluorescence (AID 1119); settings: higher = more signal, called active from +8 up or from −8 down;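 further: probe is the protein aXip251-270 applied at 1 µg/mL to compound-printed slides; binding of probe to printed compounds measured as 667 nm fluorescence plus signal to noise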
[3] = small-molecule binders of probe aNOTCH3, primary screen, biochemical, small-molecule microarray, 635/667 nm fluorescence (AID 1120); settings: higher = more signal;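 further: probe is a biotin-tagged antibody raised against NOTCH3 rather than NOTCH3 protein; score merges spot fluorescence near 667 nm with spot signal to noise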
[4] = small-molecule binders of probe aNOTCH2, primary screen, biochemical, small-molecule microarray, 635/667 nm fluorescence (AID 1121); settings: higher = more signal;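 further: score merges feature fluorescence read at 667 nm with its signal to noise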
[5] = target: Carbonic anhydrase 2 (Homo sapiens) (UniProt P00918); test: CAII small-molecule binders, profiling panel, biochemical, small-molecule microarray, Alexa647-labelled CAII (AID 1122); settings: CAII-A647 binding fluorescence, higher = more signal
[6] = COS7 lysate on small-molecule microarray, probe aHis, 635 nm (AID 1123); settings: COS7 cell lysate, fluorescence, higher = more signal;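 further: z-score combines 667nm fluorescence intensity with signal-to-noise per printed compound spot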
[7] = compound binding in COS7 lysate, probe aLAP1, primary screen, cell lysate, small-molecule microarray (AID 1124); settings: probe aLAP1, fluorescence, higher = more signal;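 further: lysate comes from COS7 cells expressing LAP1 and is applied at 0.3 µg/mL; score merges spot fluorescence near 667 nm with signal-to-noise over triplicate slides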
[8] = tested on: Sam68 (KHDRBS1); test: Sam68 small-molecule binders, primary screen, biochemical, small-molecule microarray, 635 nm fluorescence (AID 1125); settings: small-molecule microarray binding, higher = more signal;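 further: score merges 667 nm channel intensity with signal to noise over triplicate slides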
[9] = tested on: Chordin-like protein 2 (CHRDL2); test: CHRDL2 small-molecule binders, primary screen, biochemical, small-molecule microarray, 635 nm fluorescence (AID 1126); settings: small-molecule microarray binding, fluorescence 635 nm; higher = more signal;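 further: printed compound slides probed with Chrdl2 protein at 4 µg/mL for 1 h at 4 C; score merges 667 nm emission intensity with signal to noise over three replicate slides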
[10] = target: Concanavalin-A (Canavalia ensiformis) (UniProt P02866); test: ConA small-molecule binders, primary screen, artefact control for SMM control protein annotation, biochemical, small-molecule microarray, Alexa647 label, 635 nm (AID 1127); settings: ConA-A647 binding fluorescence, higher = more signal;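 further: z combines 667 nm emission intensity with signal-to-noise across three replicate slides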
Concanavalin-A (Canavalia ensiformis), sequence (P02866 whole entry, looked up): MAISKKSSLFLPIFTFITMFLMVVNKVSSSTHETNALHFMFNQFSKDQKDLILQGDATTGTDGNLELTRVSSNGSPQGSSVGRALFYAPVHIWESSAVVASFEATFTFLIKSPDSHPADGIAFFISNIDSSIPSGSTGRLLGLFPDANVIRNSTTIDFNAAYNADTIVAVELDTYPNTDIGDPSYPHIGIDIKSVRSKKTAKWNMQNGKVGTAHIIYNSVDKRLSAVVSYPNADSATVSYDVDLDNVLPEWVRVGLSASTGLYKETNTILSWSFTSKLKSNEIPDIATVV

[11] = anti-His antibody binders, primary screen, artefact control for SMM control protein annotation, biochemical, small-molecule microarray, 635 nm fluorescence (AID 1128); settings: anti-His Alexa647 antibody binding, higher = more signal;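 further: score merges feature fluorescence with signal-to-noise for each printed compound spot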
[12] = tested on: Human papillomavirus type 1a E7 protein (residues 1-88); test: HPV1a E7 small-molecule binders, primary screen, biochemical, small-molecule microarray, residues 1-88, 635 nm (AID 1129); settings: small-molecule microarray binding, fluorescence 635 nm; higher = more signal
[13] = target: Focal adhesion kinase 1 (Homo sapiens) (UniProt Q05397); test: small-molecule microarray binders of FAK, primary screen, biochemical, 635/667 nm fluorescence, BSA, DTT (AID 1130); settings: PTK2 binding, 635 nm fluorescence, higher = more signal;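 further: composite of spot emission at 667 nm and signal to noise over triplicate slides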
Focal adhesion kinase 1 (Homo sapiens), sequence (Q05397 whole entry, looked up): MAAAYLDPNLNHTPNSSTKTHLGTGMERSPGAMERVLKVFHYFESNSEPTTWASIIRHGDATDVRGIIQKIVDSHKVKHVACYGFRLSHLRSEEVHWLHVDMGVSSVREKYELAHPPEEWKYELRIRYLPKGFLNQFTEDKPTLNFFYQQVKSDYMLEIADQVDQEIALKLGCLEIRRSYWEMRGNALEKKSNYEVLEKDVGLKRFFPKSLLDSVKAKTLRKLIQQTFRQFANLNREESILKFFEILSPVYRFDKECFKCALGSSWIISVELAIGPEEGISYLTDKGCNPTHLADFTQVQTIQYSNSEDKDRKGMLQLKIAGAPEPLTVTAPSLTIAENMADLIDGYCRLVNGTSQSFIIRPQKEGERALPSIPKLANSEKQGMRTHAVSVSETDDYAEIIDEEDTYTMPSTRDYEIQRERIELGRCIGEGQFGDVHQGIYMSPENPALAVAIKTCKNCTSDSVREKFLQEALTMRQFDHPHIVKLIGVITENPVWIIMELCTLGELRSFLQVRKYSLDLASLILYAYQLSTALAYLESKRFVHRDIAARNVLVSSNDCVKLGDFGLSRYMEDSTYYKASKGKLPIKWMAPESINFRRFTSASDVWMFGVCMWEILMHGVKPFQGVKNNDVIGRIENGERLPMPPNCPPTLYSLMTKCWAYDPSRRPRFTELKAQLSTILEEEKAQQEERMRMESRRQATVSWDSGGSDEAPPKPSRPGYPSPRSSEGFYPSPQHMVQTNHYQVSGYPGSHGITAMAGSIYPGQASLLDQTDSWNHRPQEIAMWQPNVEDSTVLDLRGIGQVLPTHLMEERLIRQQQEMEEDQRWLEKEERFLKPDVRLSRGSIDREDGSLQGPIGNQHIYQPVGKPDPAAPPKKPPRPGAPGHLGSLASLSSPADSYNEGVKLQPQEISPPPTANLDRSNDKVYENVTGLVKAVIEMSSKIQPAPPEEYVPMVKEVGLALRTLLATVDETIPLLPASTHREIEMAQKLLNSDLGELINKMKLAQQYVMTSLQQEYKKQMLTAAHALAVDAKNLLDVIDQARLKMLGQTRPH

[14] = tested on: Fibrinogen (Alexa647-labelled); test: fibrinogen binders on compound microarrays, profiling panel, artefact control for SMM control-protein annotation, biochemical, small-molecule microarray, 635/667 nm fluorescence (AID 1131); settings: fibrinogen-A647 binding fluorescence, higher = more signal;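 further: z-score merges 667 nm fluorescence with per-spot signal-to-noise over triplicate slides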
[15] = target: Follistatin (Homo sapiens) (UniProt P19883); test: follistatin binders on small-molecule microarrays, primary screen, biochemical, small-molecule microarray, 635/667 nm fluorescence (AID 1132); settings: FST binding, 635 nm fluorescence, higher = more signal
Follistatin (Homo sapiens), sequence (P19883 whole entry, looked up): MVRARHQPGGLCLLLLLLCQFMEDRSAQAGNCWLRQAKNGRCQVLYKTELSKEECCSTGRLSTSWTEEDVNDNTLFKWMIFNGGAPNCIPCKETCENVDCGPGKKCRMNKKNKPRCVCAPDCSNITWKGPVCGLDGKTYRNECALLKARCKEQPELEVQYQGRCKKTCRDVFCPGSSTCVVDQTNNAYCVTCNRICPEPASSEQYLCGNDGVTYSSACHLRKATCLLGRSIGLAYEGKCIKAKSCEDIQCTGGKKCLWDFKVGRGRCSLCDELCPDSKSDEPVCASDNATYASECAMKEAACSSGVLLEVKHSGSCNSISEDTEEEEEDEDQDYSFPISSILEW

[16] = target: Fibroblast growth factor 2 (Homo sapiens) (UniProt P09038); test: FGF2 binders on small-molecule microarrays, primary screen, biochemical, small-molecule microarray, 635/667 nm fluorescence (AID 1133); settings: small-molecule microarray binding, FGF2, fluorescence 635/667; higher = more signal
Fibroblast growth factor 2 (Homo sapiens), sequence (P09038 whole entry, looked up): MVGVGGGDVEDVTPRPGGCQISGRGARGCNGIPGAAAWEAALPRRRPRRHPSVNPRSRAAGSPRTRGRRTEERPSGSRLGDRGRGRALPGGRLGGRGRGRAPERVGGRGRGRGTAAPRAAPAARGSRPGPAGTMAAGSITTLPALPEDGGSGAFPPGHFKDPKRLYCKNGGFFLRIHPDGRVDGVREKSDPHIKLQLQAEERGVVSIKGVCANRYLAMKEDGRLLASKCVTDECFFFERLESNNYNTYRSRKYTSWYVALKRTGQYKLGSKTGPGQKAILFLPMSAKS

[17] = mitochondrial membrane potential change in A549 cells, profiling panel, cell-based, JC-1 fluorescence, basal, 24 h, 100 nL (AID 1138); settings: higher = more signal;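 further: A549 lung adenocarcinoma cells under basal conditions with no added stimulus; test concentration not given here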
[18] = tested on: Lefty1; test: Lefty1 binders on small-molecule microarrays, primary screen, biochemical, small-molecule microarray, 635/667 nm fluorescence (AID 1139); settings: small-molecule microarray binding, fluorescence 635/667; higher = more signal
[19] = tested on: wheat germ agglutinin (Triticum aestivum), Alexa647-labelled; test: wheat germ agglutinin binders on compound microarrays, profiling panel, artefact control for SMM control-protein annotation, biochemical, small-molecule microarray, 635/667 nm fluorescence (AID 1140); settings: WGA-A647 binding, 635 nm fluorescence, higher = more signal;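 further: score merges 667 nm feature emission with signal to noise over triplicate slides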
[20] = target: Luciferin 4-monooxygenase (Photinus pyralis) (UniProt P08659); test: firefly luciferase enzyme inhibitors, primary screen, biochemical, luminescence, purified enzyme, 2006 set (AID 1141); settings: SteadyGlo luminescence, 30 min, higher = more signal, called active from +8 up or from −8 down;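 further: cell-free assay with purified firefly luciferase at 100 ng per well in PBS; test concentration not given here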
Luciferin 4-monooxygenase (Photinus pyralis), sequence (P08659 whole entry, looked up): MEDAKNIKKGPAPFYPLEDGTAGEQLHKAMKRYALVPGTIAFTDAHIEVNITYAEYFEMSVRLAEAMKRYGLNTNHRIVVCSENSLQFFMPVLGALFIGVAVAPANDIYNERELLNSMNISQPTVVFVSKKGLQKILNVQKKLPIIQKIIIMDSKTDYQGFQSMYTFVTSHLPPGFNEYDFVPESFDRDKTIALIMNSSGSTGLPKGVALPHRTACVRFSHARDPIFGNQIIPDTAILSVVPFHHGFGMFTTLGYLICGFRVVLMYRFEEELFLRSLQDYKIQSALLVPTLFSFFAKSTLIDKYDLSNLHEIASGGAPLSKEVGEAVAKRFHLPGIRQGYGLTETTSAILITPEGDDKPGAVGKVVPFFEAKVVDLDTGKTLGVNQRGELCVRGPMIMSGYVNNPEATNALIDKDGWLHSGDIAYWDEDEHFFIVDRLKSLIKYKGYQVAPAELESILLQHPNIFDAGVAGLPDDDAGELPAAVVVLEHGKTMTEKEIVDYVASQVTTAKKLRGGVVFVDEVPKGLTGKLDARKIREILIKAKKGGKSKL

Row | Compound | composite z-score [1] | composite Z-score [2] | composite z-score [3] | composite z-score [4] | composite z-score [5] | composite z-score [6] | composite z-score [7] | composite z-score [8] | composite z-score [9] | composite z-score [10] | composite z-score [11] | composite z-score [12] | composite z-score [13] | composite z-score [14] | composite z-score [15] | composite z-score [16] | z-score [17] | composite z-score [18] | composite z-score [19] | z-score [20]
1 | CCOC(=O)C[C@H]1[C@H](OC(=O)c2ccc(C(=O)c3ccccc3)cc2)[C@@H](NC(=O)c2ccc(-c3ccccc3)cc2)c2cc(OCCCO)ccc2N1C(=O)Cc1ccc(OC)cc1 | 0.519 | -0.153 (inactive) | 0.16 | 0.121 | 0.177 | 0.93 | 0.0285 | 0.512 | -0.0479 | 0.458 | 0.0658 | 0.556 | 0.0784 | 0.544 | 0.51 | -0.205 | 0.967 | 0.374 | 0.223 | 0.408 (inactive)
2 | C=CCC(OC(C)=O)[C@@H]1[C@@H](N(Cc2ccc(-c3cccc(C(F)(F)F)c3)o2)C(=O)Cc2ccc(OC)cc2)c2cc(OCCCO)ccc2N1C(=O)c1ccc(-c2ccccc2)cc1 (stereo not given in full) | 0.0925 | -0.4 (inactive) | 0.0711 | 0.0178 | 0.251 | 0.206 | -0.155 | 0.272 | 0.121 | -0.94 | -0.0127 | -0.501 | -0.326 | -0.771 | 0.569 | 0.119 | 0.0544 | 0.0533 | -0.402 | 0.244 (inactive)
3 | CC(C)NC(=O)[C@@]1(c2ccc([N+](=O)[O-])cc2)CC(=O)N(C2CCCCC2)[C@@H]1c1ccc(CO)cc1 | 0.807 | -0.107 (inactive) | 0.325 | -0.245 | 0.729 | 2.17 | 0.94 | 1.26 | -0.0413 | 1.02 | 2.4 | 1.17 | 0.959 | 0.729 | 1.28 | 0.584 | 0.438 | 1.29 | 0.965 | 1.46 (inactive)
4 | CC(C)N1C(=O)c2ccccc2[C@@H](C(=O)NCCN2CCOCC2)[C@@H]1c1ccc(CO)cc1 | 0.466 | 1.62 (inactive) | -0.313 | -0.155 | 0.786 | -0.735 | -0.523 | -1.21 | -1.51 | -0.538 | 1.3 | -0.736 | -0.378 | -1.99 | -0.0463 | -1.57 | 0.156 | -0.786 | -1.23 | 0.128 (inactive)
5 | CC(C)c1ccc(NN2C(C(O)c3ccc(C#N)cc3)C=CC3C(=O)N(c4ccccc4)C(=O)C32)cc1 (stereo not given) | 1.04 | 0.238 (inactive) | 0.33 | -0.0296 | 0.358 | 2.84 | 0.982 | 1.3 | 0.0494 | 0.926 | 0.433 | 1.21 | 1.97 | 1.04 | 1.01 | -0.14 | -0.131 | -0.278 | 0.949 | -0.973 (inactive)
6 | COCC(=C=CC[C@H](O)c1ccccc1OCCO)C[C@H](O)c1ccccn1 | 0.519 | 0.2 (inactive) | -0.116 | -0.0984 | 0.426 | -0.0733 | -0.144 | 0.544 | -0.123 | 0.215 | 0.247 | 0.128 | -0.17 | -0.473 | 1.02 | 0.262 | 1.5 | 0.426 | -0.0118 | -1.02 (inactive)
7 | O=C(Cc1ccccc1)[C@H]1C2C=CCCC(c3ccccc3)=C2CN1Cc1ccccc1 (stereo not given in full) | -0.567 | -0.041 (inactive) | -0.166 | -0.179 | -0.302 | -0.328 | 0.0448 | -0.299 | 0.23 | -0.22 | -0.162 | -0.304 | -0.241 | -0.0983 | 0.436 | 0.869 | 1.77 | -0.519 | -0.394 | -1.06 (inactive)
8 | CCCNC(=O)[C@@]1(Sc2ccc(C)cc2)CC(=O)N(C2Cc3ccccc3C2)[C@@H]1c1ccc(CO)cc1I | -0.533 | -0.0764 (inactive) | 0.606 | -0.0186 | 0.427 | 0.807 | 0.702 | 0.95 | 0.378 | -0.162 | 1.59 | 0.255 | 0.371 | 0.34 | 1.01 | -0.209 | 1.87 | 0.489 | 0.157 | -0.767 (inactive)
9 | O[C@@H](Cc1ccccc1)[C@@H](/C=C/C1CC1)N(CC#Cc1ccccc1)Cc1ccccc1Br | -0.144 | 0.586 (inactive) | -0.218 | -0.171 | -0.0441 | 0.41 | 0.146 | -1.33 | -1.36 | -0.564 | 0.167 | -0.33 | 0.284 | -0.651 | -1.12 | -1.71 | 0.163 | -0.512 | -1.11 | -0.375 (inactive)
10 | [N-]=[N+]=Nc1ccccc1C[C@@]1(C(=O)N2CCOCC2)N=C(c2ccc(OCCCO)cc2)O[C@@H]1c1ccccc1 | 0.847 | 0.527 (inactive) | 0.457 | -0.224 | 0.544 | 2.59 | -0.235 | 1.32 | -0.209 | 1.11 | 1.19 | 1.19 | 0.625 | 0.986 | 1.32 | 1.35 | 1.08 | 0.3 | 0.313 | -2.43 (inactive)
11 | C[C@@H]1NC(=O)[C@@H](Cc2ccccc2)NC(=O)[C@@]23C(=O)N[C@@H](Cc4ccccc4)C2[C@H](C)[C@@]2(C)O[C@H]2C3/C=C/C/C=C\CNC1=O (stereo not given in full) | 0.324 | -0.888 (inactive) | -0.277 | -0.125 | 0.493 | 1.05 | 0.074 | 0.126 | -0.153 | -0.447 | -0.116 | -0.514 | -0.0535 | -0.913 | 0.41 | -0.0086 | -0.0637 | 0.633 | -0.889 | -1.03 (inactive)
